# Assay results from the supplement of paper PMC8728848.
# The full list was thinned out, with the strongest signals kept by preference.
# Key:
# Assay in all cases: glycan array binding signal (z-score within array); higher = stronger binding
# Conditions in all cases: glycan notation: IUPAC condensed, linker removed
# [1] = molecular target: Fuc(a1-2)Gal(b1-3)GalNAc(b1-3)Gal(a1-4)Gal(b1-4)Glc
# How it was run: (§1)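 The Consortium for Functional Glycomics database supplied 3228 glycan arrays, of which those lacking an available protein sequence were dropped. The binding signal, a within-array Z-score, was averaged across arrays of the same protein sequence and across linkers. Negative scores can be read as non-binding.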
# Fuc(a1-2)Gal(b1-4)GlcNAc = molecular target: Fuc(a1-2)Gal(b1-4)GlcNAc
# How it was run: as §1
# [2] = molecular target: Fuc(a1-2)Gal(b1-4)GlcNAc(b1-3)Gal(b1-4)GlcNAc
# How it was run: as §1
# [3] = molecular target: Fuc(a1-2)[Gal(a1-3)]Gal(b1-4)Glc
# How it was run: as §1
# [4] = molecular target: Fuc(a1-2)[Gal(a1-4)]Gal(b1-4)GlcNAc
# How it was run: as §1
# [5] = molecular target: Fuc(a1-2)[GalNAc(a1-3)]Gal(b1-4)GlcNAc
# How it was run: as §1
# [6] = molecular target: Fuc(a1-3)[Gal(b1-4)]GlcNAc(b1-2)Man(a1-6)[Gal(b1-4)GlcNAc(b1-2)Man(a1-3)]Man(b1-4)GlcNAc(b1-4)GlcNAc
# How it was run: as §1
# [7] = molecular target: Fuc(a1-3)[Gal3S(b1-4)]GlcNAc6S
# How it was run: as §1
# Gal(b1-3)Gal(b1-4)GlcNAc = molecular target: Gal(b1-3)Gal(b1-4)GlcNAc
# How it was run: as §1
# Gal(b1-4)Glc6S = molecular target: Gal(b1-4)Glc6S
# How it was run: as §1
# [8] = molecular target: Gal(b1-4)GlcNAc(b1-2)Man(a1-3)[Gal(b1-4)GlcNAc(b1-2)Man(a1-6)]Man(b1-4)GlcNAc(b1-4)GlcNAc
# How it was run: as §1
# [9] = molecular target: Gal(b1-4)GlcNAc(b1-3)[Gal(b1-4)GlcNAc(b1-6)]Gal(b1-4)GlcNAc
# How it was run: as §1
# [10] = molecular target: Gal(b1-4)GlcNAc(b1-6)[Gal(b1-3)]GalNAc
# How it was run: as §1
# [11] = molecular target: Gal3S(b1-4)[Fuc(a1-3)]Glc
# How it was run: as §1
# Gal3S6S(b1-4)GlcNAc6S = molecular target: Gal3S6S(b1-4)GlcNAc6S
# How it was run: as §1
# GlcNAc(b1-3)GalNAc = molecular target: GlcNAc(b1-3)GalNAc
# How it was run: as §1
# [12] = molecular target: GlcNAc(b1-3)[GlcNAc(b1-4)][GlcNAc(b1-6)]GlcNAc
# How it was run: as §1
# [13] = molecular target: Man(a1-2)Man(a1-3)[Man(a1-2)Man(a1-6)]Man
# How it was run: as §1
# [14] = molecular target: Neu5Ac(a2-3)Gal(b1-4)GlcNAc(b1-3)Gal(b1-4)[Fuc(a1-3)]GlcNAc
# How it was run: as §1
# [15] = molecular target: Neu5Ac(a2-8)Neu5Ac(a2-8)Neu5Ac
# How it was run: as §1
binder,measurement,setting,value
"MCI4 (Toxoplasma gondii), Q9XZH7 (protein) MRASLPVHLVVCTQLSAVWFGVAKAHGGHRLEPHVPGFLQGFTDITPAGDDVSANVTSSEPAKLDLSCVHSDNKGSRAPTIGEPVPDVSLEQCAAQCKAVDGCTHFTYNDDSKMCHVKEGKPDLYDLTGGKTASRSCDRSCFEQHVSYEGAPDVMTAMVTSQSADCQAACAADPSCEIFTYNEHDQKCTFKGRGFSAFKERGVLGVTSGPKQFCDEGGKLTQEEMEDQISGCIQLSDVGSMTADLEEPMEADSVGACMERCRCDGRCTHFTFNDNTRMCYLKGDKMQLYSSPGDRTGPKSCDSSCFSNGVSYVDDPATDVETVFEISHPIYCQVICAANPLCTVFQWYASEAKCVVKRKGFYKHRKTGVTGVTVGPREFCDFGGSIRDREEADAVGSDDGLNAEATMANSPDFHDEVECVHTGNIGSKAQTIGEVKRASSLSECRARCQAEKECSHYTYNVKSGLCYPKRGKPQFYKYLGDMTGSRTCDTSCLRRGVDYSQGPEVGKPWYSTLPTDCQVACDAEDACLVFTWDSATSRCYLIGSGFSAHRRNDVDGVVSGPYTFCDNGENLQVLEAKDTE",glycan array binding signal (z-score),[1],-0.22
same,glycan array binding signal (z-score),Fuc(a1-2)Gal(b1-4)GlcNAc,-0.204
same,glycan array binding signal (z-score),[2],-0.214
same,glycan array binding signal (z-score),[3],-0.206
same,glycan array binding signal (z-score),[4],-0.203
same,glycan array binding signal (z-score),[5],-0.21
same,glycan array binding signal (z-score),[6],-0.201
same,glycan array binding signal (z-score),[7],-0.225
same,glycan array binding signal (z-score),Gal(b1-3)Gal(b1-4)GlcNAc,5.93
same,glycan array binding signal (z-score),Gal(b1-4)Glc6S,5.04
same,glycan array binding signal (z-score),[8],4.68
same,glycan array binding signal (z-score),[9],7.5
same,glycan array binding signal (z-score),[10],5.16
same,glycan array binding signal (z-score),[11],-0.213
same,glycan array binding signal (z-score),Gal3S6S(b1-4)GlcNAc6S,-0.228
same,glycan array binding signal (z-score),GlcNAc(b1-3)GalNAc,-0.203
same,glycan array binding signal (z-score),[12],-0.202
same,glycan array binding signal (z-score),[13],-0.213
same,glycan array binding signal (z-score),[14],-0.217
same,glycan array binding signal (z-score),[15],-0.217
